Records with an inconclusive call do not appear. Activity calls are given as the source filed them. Calls come from the whole dose curve; as a rule, active = well fitted cell-killing curve with a large enough effect; inconclusive = small, poorly fitted or top-dose-only effect, or effect the other way; inactive = no such curve, though single readings can be large or run the other way.
What was measured:
[1] = Quantitative High-Throughput drug screen in 47 multiple myeloma cell lines against the NCATS MIPE library collection: MM1R_ATCC cell viability assay (AID 1918981); note: nearly all actives have a fitted effect of over 35% in size; note: potency is the fitted concentration of half-maximal effect
Outline: (§1)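 Inhibition of viability over 48 h was scored by ATP content (CellTiter-Glo) in 500-cell wells. Zero and full viability were defined by media-only and DMSO-only wells.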

[2] = Quantitative High-Throughput drug screen in 47 multiple myeloma cell lines against the NCATS MIPE library collection: LP1_DSMZ cell viability assay (AID 1918982); note: nearly all actives have a fitted effect of over 35% in size; note: potency is the fitted concentration of half-maximal effect
Outline: as §1

[3] = Quantitative High-Throughput drug screen in 47 multiple myeloma cell lines against the NCATS MIPE library collection: OCIMY7_PLB cell viability assay (AID 1918987); note: nearly all actives have a fitted effect of over 65% in size; note: potency is the fitted concentration of half-maximal effect
Outline: as §1

[4] = Quantitative High-Throughput drug screen in 47 multiple myeloma cell lines against the NCATS MIPE library collection: SKMM1_PLB cell viability assay (AID 1919863); conditions: SKMM1 myeloma viability, CellTiter-Glo ATP, 48 h; viability: stronger effect = lower value; note: potency is the fitted concentration of half-maximal effect; nearly all actives have a fitted effect of over 35% in size
Outline: as §1

[5] = Quantitative High-Throughput drug screen in 47 multiple myeloma cell lines against the NCATS MIPE library collection: XG6_PLB cell viability assay (AID 1919865); note: nearly all actives have a fitted effect of over 40% in size; note: potency is the fitted concentration of half-maximal effect
Outline: as §1

[6] = Quantitative High-Throughput drug screen in 47 multiple myeloma cell lines against the NCATS MIPE library collection: XG1_PLB cell viability assay (AID 1919866); note: nearly all actives have a fitted effect of over 35% in size; note: potency is the fitted concentration of half-maximal effect
Outline: as §1

[7] = Quantitative High-Throughput drug screen in 47 multiple myeloma cell lines against the NCATS MIPE library collection: VP6_DJ cell viability assay (AID 1919867); note: nearly all actives have a fitted effect of over 40% in size; note: potency is the fitted concentration of half-maximal effect
Outline: as §1

[8] = Quantitative High-Throughput drug screen in 47 multiple myeloma cell lines against the NCATS MIPE library collection: UTMC2_PLB cell viability assay (AID 1919868); conditions: CellTiter-Glo ATP luminescence, 48 h; viability (% of DMSO control): at 45.8 µM (top of the series); note: nearly all actives have a fitted effect of over 55% in size; note: potency is the fitted concentration of half-maximal effect
Outline: as §1

[9] = Quantitative High-Throughput drug screen in 47 multiple myeloma cell lines against the NCATS MIPE library collection: RPMI8226_ATCC cell viability assay (AID 1919871); note: nearly all actives have a fitted effect of over 30% in size; note: potency is the fitted concentration of half-maximal effect
Outline: as §1

[10] = Quantitative High-Throughput drug screen in 47 multiple myeloma cell lines against the NCATS MIPE library collection: OPM2_DSMZ cell viability assay (AID 1919872); note: nearly all actives have a fitted effect of over 30% in size; note: potency is the fitted concentration of half-maximal effect
Outline: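 We plated 500 myeloma cells per well, pinned in MIPE 4.0 compounds, and incubated for 48 hours at 37C. ATP was then quantified with CellTiter-Glo, with DMSO and media-only wells defining 100% and 0%.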

[11] = Quantitative High-Throughput drug screen in 47 multiple myeloma cell lines against the NCATS MIPE library collection: KMS11_JCRBsus cell viability assay (AID 1919873); note: nearly all actives have a fitted effect of over 50% in size; note: potency is the fitted concentration of half-maximal effect
Outline: as §1

[12] = Quantitative High-Throughput drug screen in 47 multiple myeloma cell lines against the NCATS MIPE library collection: KMS28BM_JCRB cell viability assay (AID 1919874); note: nearly all actives have a fitted effect of over 35% in size; note: potency is the fitted concentration of half-maximal effect
Outline: as §1

[13] = Quantitative High-Throughput drug screen in 47 multiple myeloma cell lines against the NCATS MIPE library collection: KMS28PE_JCRB cell viability assay (AID 1918983); note: nearly all actives have a fitted effect of over 35% in size; note: potency is the fitted concentration of half-maximal effect
Outline: as §1

[14] = Quantitative High-Throughput drug screen in 47 multiple myeloma cell lines against the NCATS MIPE library collection: PE2_PLB cell viability assay (AID 1919869); note: nearly all actives have a fitted effect of over 35% in size; note: potency is the fitted concentration of half-maximal effect
Outline: as §1

[15] = Quantitative High-Throughput drug screen in 47 multiple myeloma cell lines against the NCATS MIPE library collection: PCM6_Riken cell viability assay (AID 1919870); note: potency is the fitted concentration of half-maximal effect; nearly all actives have a fitted effect of over 30% in size
Outline: as §1

[16] = Quantitative High-Throughput drug screen in 47 multiple myeloma cell lines against the NCATS MIPE library collection: OPM1_PLB cell viability assay (AID 1918989); note: nearly all actives have a fitted effect of over 40% in size
Outline: as §1

[17] = Quantitative High-Throughput drug screen in 47 multiple myeloma cell lines against the NCATS MIPE library collection: U266_ATCC cell viability assay (AID 1919864); note: nearly all actives have a fitted effect of over 35% in size
Outline: as §1

[18] = Quantitative High-Throughput drug screen in 47 multiple myeloma cell lines against the NCATS MIPE library collection: OCIMY5_PLB cell viability assay (AID 1918988); note: potency is the fitted concentration of half-maximal effect; nearly all actives have a fitted effect of over 65% in size
Outline: as §1

O=c1[nH]c2ccccc2n1C1CCN(Cc2ccc(-c3[nH]c4cc5ncnc5cc4nc3-c3ccccc3)cc2)CC1
active: Potency [1] 16.6 µM | Potency [2] 20.9 µM | Potency [3] 8.33 µM | Potency [4] 20.9 µM | Potency [5] 7.43 µM | Potency [6] 7.43 µM | Potency [7] 9.35 µM | Potency [8] 13.2 µM | Potency [9] 13.2 µM | Potency [10] 18.7 µM | Potency [11] 20.9 µM | Potency [12] 18.7 µM

COc1ccc(N(C(=O)Oc2c(C)cccc2C)c2ccnc(Nc3ccc(N4CCN(C)CC4)cc3)n2)c(OC)c1
active: Potency [1] 2.35 µM | Potency [13] 18.7 µM | Potency [5] 0.332 µM | Potency [6] 0.296 µM | Potency [7] 2.96 µM | viability (% of DMSO control) [8] 84% | Potency [14] 2.64 µM | Potency [15] 16.6 µM | Potency [9] 4.18 µM | Potency [11] 9.35 µM | Potency [12] 7.43 µM

C#CC1(O)CCC2C3CCC4=CC(=O)CCC4(C)C3CCC21C (configuration not stated)
active: Potency [12] 18.7 µM
inactive: Potency [1] | Potency [2] | Potency [16] | Potency [17] | Potency [5] | Potency [6] | Potency [7] | Potency [14] | Potency [10] | Potency [11]

C[C@]12COC(=O)C[C@@H]1CC[C@@H]1[C@H]2CC[C@@]2(C)[C@H]1CC[C@]2(C)O
inactive: Potency [1] | Potency [13] | Potency [16] | Potency [17] | Potency [6] | Potency [9] | Potency [10] | Potency [11] | Potency [12]

CC(C)N(CCNC(=O)CN1CCCC1=O)C(C)C
inactive: Potency [1] | Potency [2] | Potency [17] | Potency [5] | Potency [8] | Potency [14] | Potency [10] | Potency [11] | Potency [12]

CCOP(=O)(OCC)C(C)NC(=O)N(CCCl)N=O (configuration not stated)
inactive: Potency [1] | Potency [13] | Potency [3] | Potency [16] | Potency [17] | Potency [5] | Potency [6] | Potency [8] | Potency [14] | Potency [9] | Potency [11] | Potency [12]

CC[C@@H]1[C@@H](C)O[C@@](O)([C@@H](C)[C@H](O)[C@H](C)[C@H]2OC(=O)C=CC=C[C@@H](C)[C@@H]([C@@H](C)[C@@H](O)[C@H](C)[C@@]3(O)C[C@H](O[C@H]4C[C@H](O)[C@H](O)[C@H](C)O4)[C@H](CC)[C@@H](C)O3)OC(=O)C=CC=C[C@@H]2C)C[C@H]1O[C@H]1C[C@H](O)[C@H](O)[C@H](C)O1
active: Potency [1] 0.526 µM | Potency [2] 0.59 µM | Potency [3] 0.662 µM | Potency [18] 0.372 µM | Potency [4] 0.662 µM | Potency [5] 0.469 µM | Potency [6] 0.469 µM | Potency [7] 0.469 µM | Potency [8] 1.05 µM | Potency [9] 0.372 µM | Potency [10] 0.372 µM | Potency [11] 0.418 µM | Potency [12] 0.372 µM

Source: PubChem BioAssay (NCATS)
